The results in this text go back to PubChem BioAssay AID1508600 (Functional Genomics Laboratory (NCATS/FGL), 2020).

About 3,700 (7%) of roughly 53,000 sequences were called active. Many of the other results were omitted from the sample, so actives are more common in it than they were. A number with no mark means an inactive call.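 How the source made its calls: active means gene knockdowns whose robust z-score for IL-1 alpha signal is at least 2 or at most -2, so actives lie on both sides; inactive means the rest.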

A short description of the test: Components of the Cytosolic LPS Sensing Pathway: Gene Identification via Genome-wide siRNA Screen.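 Further: robust z of the log signal after scaling to non-targeting control siRNA wells of the plate.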 The note with it: RAW264.7 macrophages, IL-1a HTRF, actives lie on both sides, screened at 100 nM (by protocol), cells primed 5 h with Pam3CSK4 first. The essentials:
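Cells (RAW264.7, 1×10^4 per well) were transfected with siRNA at 100 nM and cultured 48h at 37 degrees C. Pam3CSK4 was added for 5 hours; LipidA transfection followed for 24 hour. IL-1a was then measured by HTRF.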
Background: In TR-FRET formats the signal depends on donor and acceptor labels being close together.
In the case of GCAAGACUCUACACAUCACTT against Nox4, the z-score is 0.0384.

GCCAGUUUCCAGUCCUUGUTT against Dppa5a: the z-score was -0.2.

With CCCUAAGGAGUUUUGCGUUTT against Ikzf4, the z-score is 1.58.

Turning to GGGCAUUGGUGACUUUGAATT against Hrob, the z-score is -2.11 (active).

Turning to GGGACAAUUCUGGAUUAAATT against 9330155M09Rik, the z-score is -0.639.

As for GGGCCAAGGAACCUAUUUGTT against Ltbr, the z-score is 0.58.

As for “GGAUUUUGUGAAUAAAUGCTT against Map2k1”, the z-score was 1.31.

For the sequence GCUCGAUUGACCUCAUUCATT against Rhbdf2, the z-score was -2.45 (active).

As to GCCCAAGGUGAUCAUUAUUTT against Casp1, the z-score was -0.15.

With GGCAUUUCAACUGGACCCATT against Lamb1, the z-score was -2 (active).

On to GGAAAUGAAGAAAAGUGACTT against Stk32a, for which the z-score was -0.0588.

On to GGCAAUGUUUACAAGUUCCTT against Ralgps1, for which the z-score was 0.491.

As for GGCCAAGGAUCCAUCUGUATT against Magee1, the z-score was 0.11.

On to GCUUUAGAUACGUGAUUAGTT against Desi2, for which the z-score was -0.125.

As to CCGUUCCAUCAUUAAGACCTT against Tssk2, the z-score was 0.359.

With CCUAGUAAUCAGUUUGAAUTT against Ak4, the z-score was 1.17.

Consider CCCAAGGUCCAGUUUGAUGTT against Mettl17, for which the z-score was -2.42 (active).

With GGUAAAACCCAAUAGUAACTT against Gclm, the z-score is 0.45.

As to GGUGAUUAGCAAUCAUCAGTT against Zfp942, the z-score is -0.295.

For the sequence GAAAAAUAAUGGAGUUUGGTT against Gtf2h5, the z-score is 0.513.

Take GGGUGCAUUUGAGAAGAUCTT against Casd1: the z-score was 4.11 (active).

Turning to GCAAGGUAUUCCAUGCUCATT against Psg27, the z-score is -0.616.

In the case of GCAUGGACAAAUGUCCCUGTT against Lce1f, the z-score was -0.24.

With GGGUCUCAGCAGUGCAAACTT against Txnip, the z-score is -0.486.

As to GCUUUUAAAGCAUGGGCAGTT against Alb, the z-score was 2.44 (active).

Regarding UCGAUAGCCUCAAUCAGCATT against Zfp58, the z-score was -1.99.

Take GGGCAAUGGGUGAUCUAAUTT against Phactr1: the z-score was 0.00934.

As to GGACUUUUUCAAAGGUUUUTT against Eif4g3, the z-score is 2.37 (active).

In the case of CGAAAAAAAUCCAAGUCAATT against Akap12, the z-score is -0.28.

As for GCGGAAUUUGGUUUCUAUUTT against Etv2, the z-score is -0.432.

In the case of CCCUGCAUUUGUCAAUUAUTT against Hnrnpl, the z-score was -0.161.

Take GGAAGAUGACAGUGCUGUATT against Utp25: the z-score is -0.868.

Consider GGAUGAGGUGAUUAAAGAATT against Cd9, for which the z-score is 2.38 (active).

Consider GCCGAUUGUCCUAUCUCCATT against Spg7, for which the z-score is 1.63.

On to CGGGAGUAUCUGCUUCAGUTT against Ndufb4, for which the z-score was 0.336.

For the sequence GGACGUAACAAAAUGUUCUTT against P2ry12, the z-score is 0.578.

Regarding GCUGGAGAACCUCCCUAAATT against Mrps33, the z-score was 1.14.

On to GCAGAGUUACAAGCUUUUATT against Diaph3, for which the z-score is -4.98 (active).

As to GGAAACAAAAGGAUUUCUGTT against Fbxl13, the z-score was 1.24.

For GGCUCAAGAAAGUGAAUGATT against Myog, the z-score was -1.14.

For CGGAUAUUUACGAACUUACTT against Pitpnb, the z-score is 1.24.

As for GCGAGACUAUCAAAUCUAUTT against Gabra4, the z-score was 0.948.

With AGGCACGUCUGAUUGCAUGTT against LOC432823, the z-score was 0.578.

With GUACAAGCCACUGGAUCUGTT against Smad6, the z-score was 5.56 (active).

For the sequence GCAGAAGCCUGUGGGAUCUTT against Tex43, the z-score was -0.102.

Turning to GGCACAGUUCUGGAAGAUGTT against Qtrt1, the z-score was -1.02.

For GCAAGUGUAGAUAAAGUAUTT against Msi2, the z-score is 0.751.

In the case of GGAGUUCACCAGCUACCAATT against Myoz3, the z-score is -0.537.

On to GGCAGUAAGGCUCCAAUCUTT against Tcp10a, for which the z-score is -2.1 (active).

Consider GGACUGAUAUCAUUUCUGATT against Flacc1, for which the z-score is -1.

Turning to GGUCAACCUUGAACUAAUATT against Dhx57, the z-score is 0.452.

As to GGAGCCAUGCUAAGAGCAUTT against Dbil5, the z-score is 0.494.

As for GGUACAGAAUAUGUCACAGTT against Olfm3, the z-score is 0.627.

With CCAUUUUUCCUACGUGGGUTT against Zfand2a, the z-score was 0.449.

CAUUGGUAUUGCCAAGGCATT against Olfr1330: the z-score was 0.373.

As for GGAUAUGCUCAGAGGUUUUTT against Pex11g, the z-score was 2.2 (active).

With AUCCAUUUUGUGCUAGGCATT against Cacfd1, the z-score was 0.473.

With CAGCGGCCGCGCUUCACCGTT against 4930404N11Rik, the z-score was 0.92.

As for GGGAUUCACUCUUCUUUAGTT against Sebox, the z-score is 1.97.

On to GCUAUUGAGUUAUCGUUGCTT against Stam2, for which the z-score is 0.715.

With CCCUACUAUUGACGAAAACTT against Hpn, the z-score was 1.66.

In the case of CGGAUGCGACAAAAAUCACTT against Il4, the z-score was 1.77.

For GCAUGCUUAAGCCUAUAAATT against Ncstn, the z-score was -1.88.

In the case of GUCUGAGCGACUGUCUCCATT against Mef2b, the z-score was -2.17 (active).

As for GGUUUGUAAAGGUUAUGACTT against Nell2, the z-score is 0.0203.

Turning to GGAAGAACACAAGUGUUUUTT against Trem3, the z-score was -0.626.

Turning to GGUUUGAAUCAAAUUGUACTT against Hyou1, the z-score is -1.12.

Take GGGUUUCAGAACUGAGUUATT against Saa1: the z-score is -0.28.

For CCCAGUUGCUGUUCUUGACTT against Defb40, the z-score is 0.553.

Consider GGUUUGAACUUCAGCAACUTT against Adam15, for which the z-score is -2.17 (active).

In the case of CCCAGCAGGCCAUAUUAGUTT against Cks1b, the z-score is 0.377.

In the case of GCAUUCAGAAAUUGAGGGUTT against Sin3b, the z-score was -0.0974.

Turning to CCGCCUCUUACCGAAGUUCTT against Mettl4, the z-score is 3.04 (active).

With GCUGCAUAGACUCAUGGUUTT against Znrf1, the z-score was -0.408.

As for UUAAGGAAAUGUUCUGUUCTT against Olfr426, the z-score was 0.797.

As for GUGUGAACAGAGGCAGAAATT against Xlr3a, the z-score was -2.46 (active).

For GGGAAUAUGUGAAACAGACTT against Syk, the z-score is -0.229.

As to GACCAAAGCACUGACUAUGTT against Lyz2, the z-score is -0.184.

Consider GGAGGACAAUGAGGACGAUTT against Chrac1, for which the z-score is 2.1 (active).

Consider CCGUGCCAAACUUCUUACUTT against 2610528J11Rik, for which the z-score is -0.1.

Turning to GGAGCUGGUGUUGAGUGAGTT against Slfnl1, the z-score was -1.81.

Consider GCCACCAGUGAAUAAUACATT against Hyal6, for which the z-score was 0.459.

Consider CGAUGGCUUGGUUCCAUUUTT against Tcaf3, for which the z-score is -0.0976.

For CCAGGACCUUAUCAGGUUUTT against Idh2, the z-score is 2.44 (active).

In the case of CCAACACGUUGCACAGAGUTT against A830073O21Rik, the z-score was 0.611.

As for GUGUUUUACCAUUGGACAUTT against Klra20, the z-score is 1.58.

Regarding GGAAACAUGUCCUCACACATT against Top3b, the z-score was 1.41.

On to GGACUGUGUGUGCAAAGGUTT against Mt3, for which the z-score is -0.176.

For the sequence GGAAAGACAAAAUCUAUGATT against Peg3, the z-score was -0.777.

With GGGAGCAAACGAGAAGAUATT against Gjd2, the z-score is 4.09 (active).

In the case of GCCAAUAAUCCACAGGCAATT against Ryk, the z-score is -0.577.

As to GGUCAAAGGUGAAGAGAAATT against Chgb, the z-score was 1.43.

As to GCAGUUCCCAUAGUUUUCUTT against Il1r2, the z-score was 6.07 (active).

With GCCUUGACGAUAGAUUAUUTT against Irf2, the z-score was 1.36.

Regarding GCAUCCUGAUCACUUAACATT against Cep170, the z-score was -0.732.

Turning to GGUUAGAGGAAAGGUUUAUTT against Htr1f, the z-score was 5.07 (active).

On to GGAGAUGAUGAUUUACAAATT against Spred1, for which the z-score is 0.723.

Turning to GGUCCUCAAUGAAAUGAGATT against Krt12, the z-score was 1.05.

As for GGCAUUGAGAUGAAAUGAATT against 4933427E11Rik, the z-score is -2.5 (active).

For AGUGAAGAAAUGUUUGACATT against Raet1b, the z-score was -1.08.

Consider GCCAAGGUGGAAUUUUUGGTT against Gpx8, for which the z-score was 0.139.

Regarding GGGCUUUUACUCCUACCUGTT against Slc43a2, the z-score was -0.794.

CGCAGUGAGGAGUAUGAAGTT against Nin: the z-score is 3.53 (active).

As to GGAGGAGCUGGAGAAAACATT against Psd4, the z-score is -0.43.

With CCCUAAGAGUCACCAAAAUTT against Nos2, the z-score was -2.19 (active).

Turning to CCCUGUUACGAAGUUUAACTT against Slc17a7, the z-score was -1.27.

For the sequence GGAGUGUAUGCAGAAGUUUTT against Dnajc24, the z-score was 1.49.

As for CGGUUAGAUGAGCUUGAGATT against Smad2, the z-score was -0.725.
